In PubChem BioAssay (NCI):
Compounds without any hit were thinned out: in the full panel of roughly 79,000, 15% have a hit. No stated cut-off is given here; in the data, active means growth inhibition above about 70%; inactive means the rest.

Columns and labels:
[1] = NCI Yeast Anticancer Drug Screen. Data for the rad50 strain (AID 155);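 further: 0% = growth of vehicle-only cultures of the same strain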; conditions: S. cerevisiae rad50 strain growth inhibition; at 50.0 µM; hits give high values
Outline: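 Vehicle-treated cultures provide the reference for the growth inhibition reported for compound-exposed, repair-deficient yeast.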

[2] = NCI Yeast Anticancer Drug Screen. Data for the mec2-1 strain (AID 157); conditions: S. cerevisiae mec2-1 strain, at 50.0 µM, hits give high values
Outline: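 mec2-1 yeast strain, carrying an alteration in DNA damage repair or cell cycle control, was exposed to compounds; growth inhibition was measured relative to vehicle-treated controls.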

[3] = NCI Yeast Anticancer Drug Screen. Data for the sgs1 mgt1 strain (AID 161);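 further: 0% = growth of cultures given vehicle only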; conditions: S. cerevisiae sgs1 mgt1 strain, at 50.0 µM, hits give high values
Outline: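 Compounds are added to genetically altered yeast, and growth is compared with cultures given vehicle alone to give percent inhibition.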

[4] = NCI Yeast Anticancer Drug Screen. Data for the cln2 rad14 strain (AID 165);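 further: 0% = growth equal to vehicle treated cultures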; conditions: S. cerevisiae cln2 rad14 strain, at 50.0 µM, hits give high values
Outline: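 Yeast carrying cln2 and rad14 alterations (cell cycle control and DNA damage repair) were exposed to compounds. Growth inhibition was measured against vehicle-treated controls.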

[5] = NCI Yeast Anticancer Drug Screen. Data for the bub3 strain (AID 167); conditions: S. cerevisiae bub3 mutant strain, at 50.0 µM, hits give high values
Outline: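 Mutant yeast screening strain plus compound; vehicle-treated cultures serve as the 0% inhibition reference.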

[6] = NCI Yeast Anticancer Drug Screen. Data for the mlh1 rad18 strain (AID 175); conditions: S. cerevisiae mlh1 rad18 strain growth inhibition; at 50.0 µM; hits give high values
Outline: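 Growth inhibition of the yeast strain was measured after compound exposure and expressed relative to vehicle-treated controls. The strain carries defined defects in DNA damage repair.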

Measured: growth inhibition

CC1=NN(C(=O)CC(=O)Nc2cccc(C)c2)C(=O)C1N=Nc1ccc(C(=O)O)cc1 (stereo unspecified)
inactive: [1] -33.9% | [2] 5.95% | [3] 12.6% | [4] -11.7% | [5] -2.7% | [6] 25.9%

Nc1nc(Cl)cc(NCC(O)CO)n1 (stereo unspecified)
inactive: [1] 7.55% | [2] 2.35% | [3] -1.45% | [4] 6.65% | [5] -0.25% | [6] -2.55%

C=CC(O)C1OC2OC(C)(C)OC2C2OC(C)(C)OC12 (stereo unspecified)
inactive: [1] -2.75% | [2] 13.2% | [3] 2.7% | [4] -32.8% | [5] 21.4% | [6] 5.45%

CC(Oc1ccc(OCC2CCCCC2)cc1)C(=O)OCC(=O)c1ccc(-c2ccccc2)cc1 (stereo unspecified)
inactive: [1] -9.75% | [2] -7.4% | [3] -19.1% | [4] -3.15% | [5] -7.7% | [6] -11.3%

CCCCOC1CCC(O)C2CCCCC12 (stereo unspecified)
inactive: [1] 5.15% | [2] -2.5% | [3] -1.9% | [4] -0.7% | [5] -0.95% | [6] 9.85%

Nc1ncnc2c1[nH]c(=S)n2C1OC(CO)C(O)C1O (stereo unspecified)
inactive: [1] 14.4% | [2] 6.3% | [3] 3.1% | [4] -12.1% | [5] 4% | [6] 0.15%

CNCCN(C)Cc1ccccc1
inactive: [1] -17.4% | [2] -24.6% | [3] -3.8% | [4] 11% | [5] 10.7% | [6] -8.3%

O=S(=O)(O)n1ccnc1 (tested in a mixture with another compound)
inactive: [1] 20.9% | [2] 12.3% | [3] 1.3% | [4] -27.9% | [5] 14.7% | [6] 18.4%

CONS(=O)c1ccc(Cl)cc1 (stereo unspecified)
inactive: [1] 10.8% | [2] 28.2% | [3] 6.35% | [4] -27.2% | [5] 4.95% | [6] 11%

Cc1cc(Br)c(I)c([N+](=O)[O-])c1
inactive: [1] 34.5% | [2] 27.6% | [3] 17.8% | [4] 13.3% | [5] 7.45% | [6] 6.25%

CC(=O)NCCc1ccc(Cl)c(Cl)c1
inactive: [1] 13.6% | [2] -4.25% | [3] -5.95% | [4] -0.6% | [5] 3.35% | [6] -3.3%

c1ccc(Cn2c(-c3ccccc3)c[n+]3ccccc23)cc1
inactive: [1] -11.4% | [2] -10.1% | [3] 5.35% | [4] -49.4% | [5] 10.3% | [6] -6.4%

Nn1c(SSSSc2nnc(-c3ccccc3)n2N)nnc1-c1ccccc1
inactive: [1] -12.8% | [2] 3.85% | [3] -27.2% | [4] -19.7% | [5] 14.6% | [6] 4%

CC(=O)Cn1c(=O)oc2ccccc2c1=O
inactive: [1] 22.6% | [2] -9% | [3] -10.7% | [4] 49.5% | [5] 17.9% | [6] 10.1%

NC(=O)c1ccccc1N1CCCCC1
inactive: [1] 16.7% | [2] -0.2% | [3] 36% | [4] 21.5% | [5] 32.5% | [6] 22.4%

Cn1c(=O)[nH]c2c(-c3ccccc3)n[nH]c2c1=O
inactive: [1] 11.3% | [2] -1.65% | [3] 3.5% | [4] -45.5% | [5] 1.4% | [6] 4.3%

Cc1nc2sccc2c(=O)n1C
inactive: [1] -4.5% | [2] -3.6% | [3] -0.9% | [4] -4.1% | [5] 0.2% | [6] -4.35%

CC(C)CNCCCC(C)Nc1ccnc2cc(Cl)ccc12 (stereo unspecified)
inactive: [1] 11.3% | [2] -1.45% | [3] -2.25% | [4] -2.95% | [5] -15% | [6] -9.65%

COc1ccc(/C=C2\N=C(c3ccc(N)cc3)OC2=O)cc1OC
inactive: [1] 10.1% | [2] -0.05% | [3] 13.2% | [4] 20.1% | [5] 10.3% | [6] 19.9%

CC(=O)c1ccccc1Cc1cccc2c(Cl)cccc12
inactive: [1] 4.55% | [2] 6.05% | [3] 10.1% | [4] -0.95% | [5] 1.85% | [6] 18.6%

NC1=NN(c2ccccc2)C(=O)C1/C(=N\NC(=O)c1cc2ccccc2cc1O)C(=O)Nc1cccc(C(F)(F)F)c1 (stereo unspecified)
inactive: [1] 47% | [2] 15.7% | [3] -33.5% | [4] 19.9% | [5] 20.5% | [6] 31.4%
